Values joined by “and” are separate entries in the source; they are usually repeats but may differ in a detail not shown here. Equal entries are not always repeated. Results filed as inconclusive are left out. Active and inactive are the calls of the source. Calls come from the whole dose curve; as a rule, active = well fitted cell-killing curve with a large enough effect in the repeat runs; inconclusive = weak or mixed curves; inactive = no such curve, though single readings can be large or run the other way. Positions of bridges follow the written chain, without caps; N, C: chain ends. Non-standard residues stand in square brackets, D forms with d. Residues, ends and D or L forms follow the SMILES beside them. *: point of attachment. X1 = CC[C@@H](C)[C@@H](N)C1=N[C@H](C(=O)*)CS1; d(aIle) = CC[C@H](C)[C@@H](N)C(=O)O; dOrn = NCCC[C@@H](N)C(=O)O
Assay: qHTS assay for identifying genotoxic compounds that show differential cytotoxicity against isogenic chicken DT40 cell lines with known DNA damage response pathways - Rad54/Ku70 mutant cell line (AID 743015); note: nearly all actives have a fitted effect of over 60% in size
Settings: DT40 Rad54/Ku70 mutant viability, CellTiter-Glo, 40 h; series mostly up to 66.8 µM; activity change, negative = cytotoxicity: at the top concentration
% is set by controls: 0 for no effect and ±100 for the full control effect; potency is the fitted concentration of half-maximal effect.

| SMILES | activity change, negative = cytotoxicity | Potency |
| --- | --- | --- |
| COc1c(Br)cc(Br)c(C)c1Br | -2.61% (inactive) | – |
| NCC(O)CC(=O)O (stereo not drawn) | 7.71% (inactive) | – |
| O=C(N[C@H](CO)[C@H](O)c1ccc([N+](=O)[O-])cc1)C(Cl)Cl | – | 8.41 µM (active) and 19.7 µM (active) |
| O=C(CCCN1CCN2CCCC2C1)c1ccc(F)cc1 (stereo not drawn) | – | 8.41 µM (active) |
| Nc1nc(/C(=C/CC(=O)O)C(=O)N[C@@H]2C(=O)N3C(C(=O)O)=CCS[C@H]23)cs1 | 4.81% (inactive) | – |
| O=C1c2ccccc2CN2C(=O)c3ccccc3CN12 | 5.5% (inactive) | – |

Assay: qHTS assay to identify small molecule antagonists of the androgen receptor (AR) signaling pathway - cell viability counter screen (AID 743033; note: nearly all actives have a fitted effect of over 45% in size)
Settings: AR-bla HEK293 viability, CellTiter-Glo luminescence, 16 h; series mostly up to 58.5 µM; activity change, negative = cytotoxicity: at the top concentration

| SMILES | activity change, negative = cytotoxicity | Potency |
| --- | --- | --- |
| CCN(CC)CC#CCOC(=O)C(O)(c1ccccc1)C1CCCCC1 (stereo not drawn) | -20.5% (inactive) | – |
| CC(=O)O[C@H]1C[C@@H]2CC[C@@H]3[C@H](CC[C@@]4(C)[C@H]3C[C@H]([N+]3(C)CCCCC3)[C@@H]4OC(C)=O)[C@@]2(C)C[C@@H]1[N+]1(C)CCCCC1 | 3.26% (inactive) | – |
| CCN(CC)CCOC[C@H]1O[C@@H](O)[C@H](OCCN(CC)CC)[C@@H](O)[C@@H]1O | 10.9% (inactive) | – |
| CN=C(N)NCCC[C@H](N)C(=O)O | – | inactive |
| CSCC[C@H](NC(=O)[C@H](Cc1ccc(OS(=O)(=O)O)cc1)NC(=O)[C@@H](N)CC(=O)O)C(=O)NCC(=O)N[C@@H](Cc1c[nH]c2ccccc12)C(=O)N[C@@H](CCSC)C(=O)N[C@@H](CC(=O)O)C(=O)N[C@@H](Cc1ccccc1)C(N)=O | – | inactive |
| CCOC(=O)COc1ccc2c(=O)cc(-c3ccccc3)oc2c1 | – | inactive |
| CC[C@@H](C)[C@H](N)C(=O)O | -6.57% (inactive) | – |
| CCCCCCCCCCCC[n+]1ccc2ccccc2c1 | – | 3.01 µM (active) |
| O=C1CC[C@@H](C(=O)N[C@H]2C[C@@H]2c2ccccc2)N1 | 0.0821% (inactive) | – |
| CC(C)(S)C(=O)N[C@@H](CS)C(=O)O | – | inactive |
| CC(C)(C)C(=O)OCC(=O)[C@H]1CC[C@H]2[C@@H]3CCC4=CC(=O)CC[C@]4(C)[C@H]3CC[C@]12C | -1.24% (inactive) | – |
| NC[C@H]1O[C@H](O[C@H]2[C@H](O)[C@@H](O[C@H]3O[C@H](CO)[C@@H](O)[C@H](N)[C@H]3O)[C@H](N)C[C@@H]2N)[C@H](N)C[C@@H]1O | -17.2% [at 27 µM] (inactive) | – |
| C/C(=C\C(=O)OCCCCCCCCC(=O)O)C[C@@H]1OC[C@H](C[C@@H]2O[C@H]2[C@@H](C)[C@H](C)O)[C@@H](O)[C@H]1O | -2.63% (inactive) | – |
| O=[N+]([O-])c1ccc(O)c2ncccc12 | – | 10.7 µM (active) |
| Cc1cc(Br)ccc1NC(=O)CCl | – | 24.5 µM (active) |
| O=P(O)(O)C(O)(Cn1ccnc1)P(=O)(O)O | -8.69% (inactive) | – |
| CCOc1ccc(S(=O)(=O)O)c2cccnc12 | 2.3% (inactive) | – |
| FC(F)(F)COCC(F)(F)F | -0.781% (inactive) | – |
| CC(=NCc1ccccc1)c1ccccc1O | -2.08% (inactive) | – |

| SMILES | activity change, negative = cytotoxicity | Potency |
| --- | --- | --- |
| CC(=O)OCC(=O)[C@@]1(O)CC[C@H]2[C@@H]3CCC4=CC(=O)CC[C@]4(C)C3=CC[C@@]21C | 2.02% (inactive) | – |
| O=C(O)/C=C/C(=O)Nc1ccc(S(=O)(=O)Nc2nccs2)cc1 | 0.935% (inactive) | – |
| Cc1onc(-c2c(F)cccc2Cl)c1C(=O)N[C@@H]1C(=O)N2[C@@H]1SC(C)(C)[C@@H]2C(=O)O | – | inactive |
| O=C(O)c1cc2cc(Cc3cccnc3)ccc2o1 | 4.32% (inactive) | – |
| CC[C@@H](C)[C@@H](N)C1=N[C@H](C(=O)N[C@@H](CC(C)C)C(=O)N[C@@H](CCC(=O)O)C(=O)N[C@@H](C(=O)N[C@@H]2CCCCNC(=O)[C@@H](CC(N)=O)NC(=O)[C@@H](CC(=O)O)NC(=O)[C@@H](Cc3cnc[nH]3)NC(=O)[C@@H](Cc3ccccc3)NC(=O)[C@@H]([C@H](C)CC)NC(=O)[C@@H](CCCN)NC2=O)[C@@H](C)CC)CS1 (X1-LE[d(aIle)][dK][dOrn][dI][dF][dH][dD][dN]; lactam 4-C) | – | inactive |
| NC(=O)[C@H]1O[C@@H](O)[C@H](O)[C@@H](O)[C@@H]1O | -5.47% (inactive) | – |
| CC(C)C[C@H](NC(=O)[C@@H](COC(C)(C)C)NC(=O)[C@H](Cc1ccc(O)cc1)NC(=O)[C@H](CO)NC(=O)[C@H](Cc1c[nH]c2ccccc12)NC(=O)[C@H](Cc1cnc[nH]1)NC(=O)[C@@H]1CCC(=O)N1)C(=O)N[C@@H](CCCN=C(N)N)C(=O)N1CCC[C@H]1C(=O)NNC(N)=O | – | inactive |
| Cc1c(N)nc([C@H](CC(N)=O)NC[C@H](N)C(N)=O)nc1C(=O)N[C@H](C(=O)N[C@H](C)[C@@H](O)[C@H](C)C(=O)N[C@H](C(=O)NCCc1nc(-c2nc(C(=O)NCCCCN=C(N)N)cs2)cs1)[C@@H](C)O)[C@@H](O[C@@H]1O[C@@H](CO)[C@@H](O)[C@H](O)[C@@H]1O[C@H]1O[C@H](CO)[C@@H](O)[C@H](OC(N)=O)[C@@H]1O)c1cnc[nH]1 | – | inactive |
| NC(N)=NCCCCN=C(N)N | -5.23% (inactive) | – |
| COc1ccc(/C=N/NC(=O)c2ccncc2)c(C(=O)O)c1OC | -1.24% (inactive) | – |
| O=C1CCC(c2ccc(-n3ccnc3)cc2)=NN1 | 2.95% (inactive) | – |
| Cc1cnc(C(=O)O)c[n+]1[O-] | – | inactive |
| COc1c(Br)cc(Br)c(C)c1Br | -19.9% (inactive) | – |
| NCC(O)CC(=O)O (stereo not drawn) | -6.7% (inactive) | – |
| O=C(N[C@H](CO)[C@H](O)c1ccc([N+](=O)[O-])cc1)C(Cl)Cl | – | inactive |
| O=C(CCCN1CCN2CCCC2C1)c1ccc(F)cc1 (stereo not drawn) | -6.63% (inactive) | – |
| Nc1nc(/C(=C/CC(=O)O)C(=O)N[C@@H]2C(=O)N3C(C(=O)O)=CCS[C@H]23)cs1 | -23.2% (inactive) | – |
| O=C1c2ccccc2CN2C(=O)c3ccccc3CN12 | 0.137% (inactive) | – |
